Source: PubChem (several laboratories)
In the library only some 32% were active in any assay of this set; here they are far more common.
CYP2C19 act – cytochrome P450 2C19 (human) activation; AID 1025; recombinant CYP2C19, luciferin-H EGE luminescence; hits give high values; 0 = fully inhibited enzyme, 1 = untreated enzyme; activation factor at 5 µM; P33261; 96,000 tested, under 10 active;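 active = activation factor of at least 2 at 5 µM in the primary screen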;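 note: 0 = wells with 2.5 mM tranylcypromine and 1 = vehicle-only wells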
CYP2C9 activ – CYP2C9 (human) activation; recombinant CYP2C9, luciferin-H conversion, luminescence; hits give high values; factor 1 = untreated enzyme, 0 = blocked; activation factor at 5 µM; 1.4% of 96,000 active; AID 1024;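 active = activation factor of 2 or more for CYP2C9 at a 5 µM dose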;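 note: 0 = sulfaphenazole-blocked wells and 1 = vehicle-only wells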
Target sequence (P11712 whole entry, looked up): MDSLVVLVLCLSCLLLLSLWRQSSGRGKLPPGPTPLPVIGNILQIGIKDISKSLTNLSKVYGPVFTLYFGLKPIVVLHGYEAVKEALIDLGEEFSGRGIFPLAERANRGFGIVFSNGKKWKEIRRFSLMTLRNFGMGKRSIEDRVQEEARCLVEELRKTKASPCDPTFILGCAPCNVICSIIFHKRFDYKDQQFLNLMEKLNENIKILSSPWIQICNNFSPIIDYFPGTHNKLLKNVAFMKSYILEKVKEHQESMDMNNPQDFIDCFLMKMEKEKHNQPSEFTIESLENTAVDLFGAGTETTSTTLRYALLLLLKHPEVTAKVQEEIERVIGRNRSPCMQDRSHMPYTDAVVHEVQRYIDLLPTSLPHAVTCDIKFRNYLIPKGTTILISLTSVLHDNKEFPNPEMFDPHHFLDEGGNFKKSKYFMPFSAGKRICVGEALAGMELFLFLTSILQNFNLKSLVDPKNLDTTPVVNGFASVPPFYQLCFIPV
PostGolgi ctrl – inhibits growth of the yeast control strain; inhibition, % at 10 µM; AID 738; 5% of 98,000 active; efflux-deficient yeast background strain, growth absorbance A615, 16 h
CYP2C19 inhib – human CYP2C19 inhibition | 21% of 96,000 active | CYP2C19 Supersomes, luciferin-H EGE luminescence, 30 min | P33261 | inhibition, % at 5 µM;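 active = CYP2C19 inhibition above a set limit at 5 µM in the primary screen, cut at about 50% in these data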;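 note: plate controls were negative control wells for no effect and 2.5 mM tranylcypromine positive control for full effect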
PostGolgi yeast – growth inhibition of a yeast mutant, post-Golgi transport screen; post-Golgi transport phenotypic cell assay; inhibition, % at 10 µM; 0.9% of 98,000 active;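 note: yeast cells grown in 1536-well plates; yeast grown about 18 h at 30C before absorbance read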
CYP2C9 inhib – human CYP2C9 inhibition | P11712 | CYP2C9 Supersomes, luciferin-H conversion, luminescence | inhibition, % at 5 µM | 20% of 96,000 active | AID 777;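 active = blocking of liver enzyme CYP2C9 beyond about 50% at 5 µM, limit read from the data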
* = called active by the depositor; . = not tested or not shown. Cut-off read from the data, not from the text of the source, unless noted: active = inhibition above about 30%; inactive = the rest.

SMILES | CYP2C19 act | CYP2C9 activ | PostGolgi ctrl | CYP2C19 inhib | PostGolgi yeast | CYP2C9 inhib
COc1ccc(S(=O)(=O)NC(C)C(=O)Nc2cccc(C(C)=O)c2)cc1 (centres undefined) | 0.6 | 0.4 | 13 | 42 | -3 | 64*
CCC1CCCCN1C(=O)CSc1nnc(-c2ccc(OC)cc2)o1 (centres undefined) | 0.2 | 0.7 | 16 | 85* | -2 | 34
CC(=O)Nc1coc2ccc(Br)cc12 | 1 | 0.9 | 3 | 2 | -4 | 10
Clc1cccc(Cl)c1-c1nnc2ccc(N3CCOCC3)nn12 | 0.5 | 0.3 | 16 | 52* | -5 | 68*
CCC1CCCCN1CCCNC(=O)CNC(=O)Cn1ccc2ccccc2c1=O (centres undefined) | 1.1 | 1.2 | -2 | -8 | -1 | -18
Cc1ccc(S(=O)(=O)Nc2ccc(Br)cc2/C=N/n2cnnc2)cc1 | 0.5 | 0.4 | 4 | 54* | 4 | 62*
Cc1ccc(S(=O)(=O)N(CC(=O)N/N=C/c2ccco2)Cc2ccccc2)cc1 | 0.6 | 0.6 | 7 | 36 | -3 | 42
CC(C)C(=O)Nc1ccc(NC(=O)c2ccccc2Cl)nc1 | 0.9 | 1.2 | 11 | 5 | -1 | -19
COC(=O)c1[nH]c2ccc(Br)cc2c1NC(=O)CN1CCCc2ccccc21 | 0.8 | 0.1 | 69* | 16 | 0 | 88*
O=C(OCc1cnc(Cl)s1)c1ccccc1Cl | 0.2 | 0.9 | 10 | 77* | -4 | 13
Cc1ccc(NC(=O)c2cccs2)cc1NC(=O)c1ccco1 | 0.8 | 0.9 | 32* | 20 | -13 | 8
C(=N\n1cnnc1)/c1cn(Cc2ccccc2)c2ccccc12 | 0.2 | 0.3 | 16 | 85* | -2 | 66*
C=CCN(CC=C)S(=O)(=O)c1ccc(NC(=S)NC(=O)/C=C/c2ccccc2)cc1 | 0.9 | 0.8 | 2 | 14 | -18 | 18
O=C(Nc1ccccc1)C1CC(=O)N(c2ccc3c4c(cccc24)CC3)C1 (centres undefined) | 1 | 0.4 | 9 | 3 | 12 | 62*
COc1cc2nc(C3CCC3)n(NC(=O)C(OC(C)=O)c3ccccc3)c(=O)c2cc1OC (centres undefined) | 1 | 0.9 | 16 | 4 | 2 | 7
Cc1cccc(C(=O)Nc2ccccc2SCC2CSc3nc4ccccc4c(=O)n32)c1 (centres undefined) | 0.8 | 0.9 | 6 | 22 | 2 | 10
O=C1CC(C(F)(F)C(F)(F)C(F)(F)C(F)F)=Nc2ccccc2N1 | 0.4 | 0.8 | 3 | 60* | -6 | 20
N#CN=C1CCCCCN1CC(N)=O | 1 | 1 | 21 | 2 | 9 | -2
CCCOP(=O)(OCCC)C(Nc1ccc(C(C)C)cc1)c1ccc([N+](=O)[O-])cc1 (centres undefined) | 1 | 0.9 | 22 | 2 | 3 | 10
O=C(O)C1CC(=O)N(c2ccc(F)c(F)c2)C1 (centres undefined) | 1 | 1 | -2 | 1 | 2 | 3
Cc1c(CN(C)C(=O)c2sc3cc(Cl)ccc3c2Cl)cnn1C | 0.1 | 1.3 | 22 | 93* | 2 | -34
COC(=O)c1cc2ccsc2n1CC(=O)N1CCCc2ccccc21 | 0.1 | 0.1 | 10 | 95* | 9 | 93*
CCOC(=O)C1C(=O)NC(N2CCOCC2)=NC1C(C)C (centres undefined) | 1.1 | 1.1 | 14 | -12 | 6 | -8
c1ccc2c(c1)oc1c(N3CCOCC3)ncnc12 | 0.6 | 1 | 7 | 38 | -15 | 2
O=C(CSc1nnc(-c2ccccc2Cl)o1)N1CCCCC1 | 0.8 | 1.2 | -3 | 18 | 4 | -18
SMILES | CYP2C19 act | CYP2C9 activ | PostGolgi ctrl | CYP2C19 inhib | PostGolgi yeast | CYP2C9 inhib
O=C(Cn1cnc2ccccc2c1=O)N1CCN(Cc2ccccc2)CC1 | 1.1 | 1 | 5 | -5 | -4 | 3
O=C(O)C1Cc2ccccc2CN1C(=O)c1ccccc1 (centres undefined) | 1 | 1.1 | 7 | 0 | 0 | -10
CCCS(=O)(=O)n1nc(-c2ccccc2)cc1N | 0.1 | 0.3 | -5 | 93* | 7 | 67*
C=C(C)CSc1nc(C)c(Cc2ccccc2)c(=O)[nH]1 | 0.5 | 0.8 | 23 | 49 | -4 | 23
O=C1CCC(C(=O)N(Cc2ccco2)C2(C(=O)NC3CCCC3)CCCCC2)N1 (centres undefined) | 1.2 | 1.2 | 5 | -17 | -4 | -19
COc1cccc(-c2nnc(SCc3ccc(C#N)cc3)n2Cc2ccco2)c1 | 0.1 | 0.1 | 23 | 91* | -2 | 95*
CC(C)NC(=O)C(OC(=O)c1ccccc1)C(OC(=O)c1ccccc1)C(=O)O (centres undefined) | 1.1 | 1 | 5 | -5 | -1 | -2
CN(c1cccc(NC(=O)c2ccc(Cl)c(S(=O)(=O)Nc3ccccc3)c2)c1)S(C)(=O)=O | 0.2 | 0 | -4 | 85* | 14 | 97*
CC(C)c1nnc(NC(=O)Cc2cccs2)s1 | . | . | 0 | . | 5 | .
CCc1ccc(C2N(c3ccc(OC)cc3)C(=O)C3CCCN32)cc1 (centres undefined) | 0.7 | 0.2 | 7 | 33 | -13 | 76*
COc1ccc(OC)c(NC(=O)CNC(=O)Cn2c(C)cc3ccccc3c2=O)c1 | 0.7 | 0.9 | -7 | 34 | 1 | 9
CCOC(=O)C1=C(O)C(Nc2nccs2)(C(F)(F)F)N=C1C (centres undefined) | 0.8 | 1.1 | 35* | 16 | 1 | -14
Cc1ccc(N(C)C(=O)N2CCN(S(=O)(=O)c3ccc4ccccc4c3)CC2)cc1 | 0.4 | 0.7 | 25 | 57* | -1 | 34
CS(=O)(=O)N(CC(=O)N1CCN(c2ccccc2F)CC1)c1cc(C(F)(F)F)ccc1Cl | 0.7 | 1.8 | 6 | 29 | -1 | -76
COc1cccc(CN2CCN(C(=O)c3cccs3)CC2)c1OC | 0.5 | 0.8 | 17 | 50 | 1 | 16
CSCCC(NC(=O)OC(C)(C)C)C(=O)NC(CC(C)C)C(N)=O (centres undefined) | 1 | 1 | 0 | 5 | -5 | 1
COc1ccc(C2CC(C(F)(F)F)n3ncc(C(=O)Nc4cccc(O)c4)c3N2)cc1OC (centres undefined) | 0.8 | 0.5 | -4 | 19 | 0 | 50*
CCCOc1ccc(N2C(=O)CC(N(C(=O)c3ccco3)c3ccc(OCCC)cc3)C2=O)cc1 (centres undefined) | 1 | 0.8 | 14 | 1 | -1 | 17
CCOc1ccccc1C1CC(=O)Nc2cc3c(cc21)OCCO3 (centres undefined) | 0.5 | 0.3 | 8 | 54* | 7 | 69*
CCC(=O)Nc1nonc1-c1nc2ccccc2n1CC(C)C | 0.8 | 0.3 | 24 | 18 | 5 | 66*
O=C(CC1(O)C(=O)Nc2cc(Cl)cc(Cl)c21)c1ccncc1 (centres undefined) | . | . | 5 | . | -5 | .
C=CCOC(=O)COc1ccc2c(C)c(C)c(=O)oc2c1 | 0.4 | 1.4 | 11 | 55* | -5 | -42
CCNC(=O)COn1c(SCC(=O)NCC)nc2ccccc2c1=O | 0.8 | 0.8 | 10 | 24 | -4 | 16
Cc1ccnc(SCCn2c(N3CCN(c4ccccc4)CC3)nc3c2c(=O)[nH]c(=O)n3C)n1 | 0.6 | 1.4 | 3 | 44 | -3 | -39
C=CCn1c(=O)/c(=C/c2ccc(Cl)cc2)s/c1=C(/C#N)c1nnc2n1CCCCC2 | 0.6 | 0.2 | 21 | 36 | -2 | 78*
COc1cc(/C=N/NC(=O)CSc2cc(C)c(Br)cc2C)ccc1O | 1 | 0.2 | 23 | 5 | -4 | 76*
CCc1nnc(NC(=O)c2ccc(-c3ccc(Cl)cc3)o2)s1 | 0.8 | 1 | 30 | 17 | 9 | 0
